Measured values from the supplement of paper PMC12494721.
Where a name gives a salt, the structure may show the parent alone.

system: Clostridium sporogenes DSM 1664; experiment: fold change of Tryptamine concentration vs plate DMSO controls (fold change (ratio)); higher = more amine produced, active = hit call of the paper (significant change in both replicates, either direction); conditions: incubation time: 27 h, anaerobic, 37 °C
In short: (§1)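 Each value is the fold change relative to DMSO-only wells on the same plate. Four gut bacterial strains were grown anaerobically in mGAM at 37 °C for 27 h in 80 µL wells, starting at OD 0.1 before a 1:1 dilution, with compounds at 20 µM final (sweeteners 50 µM). Whole cultures were extracted with cold acetonitrile/methanol containing 0.1% formic acid, centrifuged, and amines were quantified by LC–triple-quadrupole MS (dynamic MRM) against external calibration curves with within-batch drift correction. Values are means of 2 biological replicates.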

Fold change of Tryptamine concentration, inactive:
CN(Cc1ccc(C(C)(C)C)cc1)Cc1cccc2ccccc12 [Butenafine hydrochloride] (20 µM) 0.918, CN1CCC(OC(c2ccccc2)c2ccccc2)CC1 [Diphenylpyraline hydrochloride] (20 µM) 1.01, c1ccc2cc3c(ccc4ccccc43)cc2c1 [Benz[a]anthracene] (20 µM) 1.17, CC1=C(C(=O)O)N2C(=O)[C@@H](NC(=O)[C@H](N)c3ccccc3)[C@H]2SC1 [Cephalexin monohydrate] (20 µM) 1.17, CNc1ncnc2c1ncn2[C@@H]1O[C@H](CO)[C@@H](O)[C@H]1O [N6-methyladenosine] (20 µM) 1.03, Cn1nnc2c(C(N)=O)ncn2c1=O [Temozolomide] (20 µM) 0.977, CN[C@@H]1[C@H](O[C@H]2[C@H](O[C@H]3[C@H](O)[C@@H](O)[C@H](N=C(N)N)[C@@H](O)[C@@H]3N=C(N)N)O[C@@H](C)[C@]2(O)C=O)O[C@@H](CO)[C@H](O)[C@H]1O [Streptomycin sulfate] (20 µM) 1.12, CC(C)Oc1ccc2c(=O)c(-c3ccccc3)coc2c1 [Ipriflavone] (20 µM) 1.01, CC[C@@H]1C(=O)OC[C@@H]1Cc1cncn1C [Pilocarpine nitrate] (20 µM) 0.955, COC(=O)[C@@H]1[C@H]2C[C@H]3c4[nH]c5ccccc5c4CCN3C[C@@H]2CC[C@@H]1O [Yohimbine hydrochloride] (20 µM) 1.03, CC(=O)N1CCN(c2ccc(OCC3COC(Cn4ccnc4)(c4ccc(Cl)cc4Cl)O3)cc2)CC1 (stereo not given) [Ketoconazole] (20 µM) 1.03, CN1C(C(=O)Nc2ccccn2)=C(O)c2ccccc2S1(=O)=O [Piroxicam] (20 µM) 1.09, NS(=O)(=O)c1cc2c(cc1Cl)NC(Cc1ccccc1)NS2(=O)=O (stereo not given) [Benzylhydrochlorothiazide] (20 µM) 1.05, Cc1cc2c(cc1S(N)(=O)=O)S(=O)(=O)CCC2 [Meticrane] (20 µM) 1.01, OC[C@@H](O)[C@@H](O)[C@@H](O)[C@@H](O)CO [Allitol] (50 µM) 1, Cc1c(N(C)C)c(=O)n(-c2ccccc2)n1C [Amidopyrine] (20 µM) 0.979

system: Ruminococcus gnavus DSM 108212; experiment: as above; conditions: incubation time: 27 h, anaerobic, 37 °C
In short: as §1

Fold change of Tryptamine concentration, inactive:
O=C1NCCN1CCN1CCC(c2cn(-c3ccc(F)cc3)c3ccc(Cl)cc23)CC1 [Sertindole] (20 µM) 0.908, CCSc1ccc2c(c1)N(CCCN1CCN(C)CC1)c1ccccc1S2 [Thiethylperazine maleate] (20 µM) 0.851, Cc1ccsc1/C=C/C1=NCCCN1C [Morantel tartrate] (20 µM) 0.918, COc1cc(C)nc(-n2nc(C)cc2OC)n1 [Epirizole] (20 µM) 0.971, CCC1(c2ccccc2)NC(=O)N(C)C1=O (stereo not given) [Mephenytoin] (20 µM) 1.02, CCCCCCCC/C=C\CCCCCCCCCCCC(=O)O [Erucic acid] (20 µM) 0.851, C#CCN(C)CCCOc1ccc(Cl)cc1Cl [Clorgyline hydrochloride] (20 µM) 0.971, CC1=NN(c2ccccc2)C(=O)C1 [Edaravone] (20 µM) 1.01, CC(=O)N[C@H]1[C@H]([C@H](O)[C@H](O)CO)OC(C(=O)O)=C[C@@H]1NC(=N)N [Zanamivir] (20 µM) 1.06, Cc1ccc(S(=O)(=O)NC(=O)NN2CCCCCC2)cc1 [Tolazamide] (20 µM) 1.14, CN1CCN(C2=Nc3cc(Cl)ccc3Nc3ccccc32)CC1 [Clozapine] (20 µM) 0.947, CCCNC(C)(C)C(=O)Nc1ccccc1C [Quatacaine] (20 µM) 1.05, CN(C)c1cc(NC(=O)CNC(C)(C)C)c(O)c2c1C[C@H]1C[C@H]3[C@H](N(C)C)C(=O)C(C(N)=O)=C(O)[C@@]3(O)C(=O)C1=C2O [Tigecycline] (20 µM) 1.08, CCN(CC)CCOC(=O)C(Cc1cccc2ccccc12)CC1CCCO1 (stereo not given) [Nafronyl oxalate] (20 µM) 1.01, CCN(CC)CCOC(=O)C1(C2CCCCC2)CCCCC1 [Dicyclomine hydrochloride] (20 µM) 0.845, NC(=O)NS(=O)(=O)c1ccc(N)cc1 [Sulfacarbamide] (20 µM) 1, O=c1[nH]cc(F)c(=O)[nH]1 [5-fluorouracil] (20 µM) 0.917, COC(=O)C1=C(C)NC(C)=C(C(=O)OC2CCCN(Cc3ccccc3)C2)C1c1cccc([N+](=O)[O-])c1 (stereo not given) [Benidipine hydrochloride] (20 µM) 0.983, CCNC(=O)CCC/C=C\C[C@@H]1[C@@H](/C=C/[C@@H](O)CCc2ccccc2)[C@H](O)C[C@@H]1O [Bimatoprost] (20 µM) 0.954, CN(Cc1ccc(C(C)(C)C)cc1)Cc1cccc2ccccc12 [Butenafine hydrochloride] (20 µM) 0.96, CN1CCC(OC(c2ccccc2)c2ccccc2)CC1 [Diphenylpyraline hydrochloride] (20 µM) 0.999, c1ccc2cc3c(ccc4ccccc43)cc2c1 [Benz[a]anthracene] (20 µM) 1.12, CC1=C(C(=O)O)N2C(=O)[C@@H](NC(=O)[C@H](N)c3ccccc3)[C@H]2SC1 [Cephalexin monohydrate] (20 µM) 1.1, CNc1ncnc2c1ncn2[C@@H]1O[C@H](CO)[C@@H](O)[C@H]1O [N6-methyladenosine] (20 µM) 1.04, Cn1nnc2c(C(N)=O)ncn2c1=O [Temozolomide] (20 µM) 1.02, CN[C@@H]1[C@H](O[C@H]2[C@H](O[C@H]3[C@H](O)[C@@H](O)[C@H](N=C(N)N)[C@@H](O)[C@@H]3N=C(N)N)O[C@@H](C)[C@]2(O)C=O)O[C@@H](CO)[C@H](O)[C@H]1O [Streptomycin sulfate] (20 µM) 1.02, CC(C)Oc1ccc2c(=O)c(-c3ccccc3)coc2c1 [Ipriflavone] (20 µM) 1.04, CC[C@@H]1C(=O)OC[C@@H]1Cc1cncn1C [Pilocarpine nitrate] (20 µM) 1.01, COC(=O)[C@@H]1[C@H]2C[C@H]3c4[nH]c5ccccc5c4CCN3C[C@@H]2CC[C@@H]1O [Yohimbine hydrochloride] (20 µM) 1.01, CC(=O)N1CCN(c2ccc(OCC3COC(Cn4ccnc4)(c4ccc(Cl)cc4Cl)O3)cc2)CC1 (stereo not given) [Ketoconazole] (20 µM) 0.984, CN1C(C(=O)Nc2ccccn2)=C(O)c2ccccc2S1(=O)=O [Piroxicam] (20 µM) 0.99, NS(=O)(=O)c1cc2c(cc1Cl)NC(Cc1ccccc1)NS2(=O)=O (stereo not given) [Benzylhydrochlorothiazide] (20 µM) 1.06, Cc1cc2c(cc1S(N)(=O)=O)S(=O)(=O)CCC2 [Meticrane] (20 µM) 0.986, OC[C@@H](O)[C@@H](O)[C@@H](O)[C@@H](O)CO [Allitol] (50 µM) 0.953, Cc1c(N(C)C)c(=O)n(-c2ccccc2)n1C [Amidopyrine] (20 µM) 1.16

Fold change of Tryptamine concentration, active:
Oc1c(Cl)cc(Cl)c2cccnc12 [Chloroxine] (20 µM) 0.589, CCOC(=O)[N-]c1c[n+](N2CCOCC2)no1 [Molsidomine] (20 µM) 0.153, CC[C@H]1OC(=O)[C@H](C)[C@@H](O[C@H]2C[C@@](C)(OC)[C@@H](O)[C@H](C)O2)[C@H](C)[C@@H](O[C@@H]2O[C@H](C)C[C@H](N(C)C)[C@H]2O)[C@](C)(O)C[C@@H](C)C(=O)[C@H](C)[C@@H](O)[C@]1(C)O [Erythromycin] (20 µM) 0.144, NC(=O)N/N=C/c1ccc([N+](=O)[O-])o1 [Nitrofural] (20 µM) 0.792
